The values that follow come from PubChem BioAssay (EPA / NIEHS).

Molecules are shown by their SMILES. Active and inactive are the calls of the source. Rule for the calls: active = hit-call score of the fitted dose curve at least 0.9, where 1 is the maximum; inactive = score below 0.9.

E-selectin (Homo sapiens), sequence (P16581 whole entry, looked up): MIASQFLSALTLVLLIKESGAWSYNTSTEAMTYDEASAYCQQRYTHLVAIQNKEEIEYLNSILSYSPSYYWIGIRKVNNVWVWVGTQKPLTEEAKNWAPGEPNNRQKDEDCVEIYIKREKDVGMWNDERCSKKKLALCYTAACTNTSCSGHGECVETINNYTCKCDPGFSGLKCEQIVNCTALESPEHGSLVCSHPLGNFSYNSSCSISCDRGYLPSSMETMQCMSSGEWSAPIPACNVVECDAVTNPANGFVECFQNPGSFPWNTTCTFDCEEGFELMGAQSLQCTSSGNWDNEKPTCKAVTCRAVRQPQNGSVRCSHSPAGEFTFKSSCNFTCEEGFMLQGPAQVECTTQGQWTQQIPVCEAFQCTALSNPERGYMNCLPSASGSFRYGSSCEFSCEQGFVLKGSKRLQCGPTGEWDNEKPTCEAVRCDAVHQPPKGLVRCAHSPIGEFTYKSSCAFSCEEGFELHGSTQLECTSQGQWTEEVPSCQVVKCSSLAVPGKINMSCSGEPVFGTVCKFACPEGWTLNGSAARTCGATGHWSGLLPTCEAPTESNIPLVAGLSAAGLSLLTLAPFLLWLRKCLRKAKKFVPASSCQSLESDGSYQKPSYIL

Read-out in the first test: Monocyte Chemoattractant Protein-1 (MCP1), CCL2 (gene 6347)
Briefly: BSK_SAg_MCP1: BioMAP Diversity Plus: SAg Assay for Monocyte Chemoattractant Protein-1 (MCP1) Biomarker Activity (AID 2283090). Particulars: primary human HUVEC with PBMC; actives raise or lower the signal. A digest of the protocol:
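MCP-1 levels in the endothelial–PBMC SAg co-culture were quantified by ELISA at 24 h post-dosing; both increases and decreases versus DMSO scored. Cytotoxicity monitored by SRB total protein in parallel cultures.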
On to `Nc1cc([N+](=O)[O-])ccc1O`, for which the result was inactive. In the case of `c1ccc2sc(SN(C3CCCCC3)C3CCCCC3)nc2c1`, the result was inactive. In the case of `COc1cc(C=O)ccc1OC(=O)C(C)C`, the outcome was inactive.

For the compound `CC(C)c1ccc(C(C)C)cc1`, the outcome was inactive.

Read-out in the next test: E-selectin (Homo sapiens) (UniProt P16581)
Briefly: BSK_SAg_Eselectin: BioMAP Diversity Plus: SAg Assay for Eselectin Biomarker Activity (AID 2283091). Particulars: primary human HUVEC with PBMC; actives raise or lower the signal. A digest of the protocol:
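Primary human endothelial cells and peripheral blood mononuclear cells were co-cultured and exposed to chemical for 24 hours. E-selectin levels were then quantified by ELISA, with bidirectional curve fitting normalised to DMSO controls.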
For the compound `O=C(O)c1cn(C2CC2)c2cc(N3CCNCC3)c(F)cc2c1=O`, the outcome was inactive. As for `C=C(C)C(=O)O[C@H]1C[C@@H]2CC[C@@]1(C)C2(C)C`, the AC50 was 34 µM (active). With `CCCCCCCCCCCCCCCCCC(=O)OCC(CC)CCCC` (stereo not given), the outcome was inactive. Consider `CC(C)(COC(=O)c1ccccc1)COC(=O)c1ccccc1`, for which the AC50 was 28.8 µM (active). Take `O=C(O)C[C@H](O)C[C@H](O)/C=C/c1c(C2CC2)nc2ccccc2c1-c1ccc(F)cc1`: the AC50 was 0.00197 µM (active). With `CCc1c(C)cc(N)c(CC)c1N`, the outcome was inactive. Regarding `CC(=O)OCCC(C)CC(C)(C)C` (stereo not given), the outcome was inactive. As for `O=C(O)c1cn(-c2ccc(F)cc2)c2cc(N3CCNCC3)c(F)cc2c1=O`, the outcome was inactive. For `CCn1c2ccccc2c2cc(N)ccc21`, the result was inactive. Turning to `O=C1OC2(c3cc(Br)c(O)c(Br)c3Oc3c2cc(Br)c(O)c3Br)c2c(Cl)c(Cl)c(Cl)c(Cl)c21`, the AC50 was 6.53 µM (active). In the case of `OC1OC[C@@H](O)[C@H](O)[C@H]1O` (stereo not given in full), the outcome was inactive. For the compound `BrC1CCC(Br)C(Br)CCC(Br)C(Br)CCC1Br` (stereo not given), the result was inactive.

With `Nc1cc([N+](=O)[O-])ccc1Cl`, the outcome was inactive. The same measure, in the same setting: to `CC(=O)O[C@]1(C(C)=O)CC[C@H]2[C@@H]3C[C@H](C)C4=CC(=O)CC[C@]4(C)[C@H]3CC[C@@]21C` belongs “inactive”; to `CCCCC(CC)COC(=O)/C=C\C(=O)OCC(CC)CCCC` (stereo not given), “inactive”. With `CCCCCCCCCC=O`, the AC50 was 33.6 µM (active).

In general, AC50 refers to the midpoint of the concentration-response curve, whichever way the signal moves.
